Source: PubChem BioAssay
PI5P4K alpha inh – qHTS for Inhibitors of phosphatidylinositol 5-phosphate 4-kinase (PI5P4K) | Phosphatidylinositol 5-phosphate 4-kinase type-2 alpha (Homo sapiens), P48426 | AID 652105, 2013 | PI5P4Kalpha enzyme, ADP-Glo luminescence, 60 min; active compounds read low | max response, % | hit rate 1.2% among 330,000; active = max response of -50% or lower; inconclusive = between -30% and -50%; inactive = -30% or higher; note: value at the top dose of about 77 µM
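Compounds were pin-transferred onto PI5P4Kalpha and substrate in HEPES pH 7.4 buffer with EGTA, CHAPS and 5% DMSO. ATP (5 microM final) started the reaction, which ran 60 minutes at room temperature before ADP-Glo detection.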
JMJD2A Tudor inh – qHTS Assay for Inhibitors of JMJD2A-Tudor Domain. AlphaScreen JMJD2A-Tudor / H3K4me3 peptide binding. Potency, µM (titrated, usually from 114 µM), most hits filed as inhibitors. hit rate 4.4% among 390,000; note: nearly all actives have a fitted effect of over 50% in size
BAZ2B block – qHTS Assay for Inhibitors of BAZ2B; Potency, µM (titrated, usually from 114 µM), actives largely listed as inhibitors; hit rate 4.4% among 360,000; AlphaScreen BAZ2B-H3K14Ac peptide displacement; Bromodomain adjacent to zinc finger domain protein 2B (Homo sapiens), Q9UIF8; AID 504333, 2011; note: nearly all actives have a fitted effect of over 60% in size
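Inhibition is scored as reduced AlphaScreen emission. The BAZ2B/b-H3(5-23)K14Ac complex (50 nM each) in PBS pH 7.4, 0.01% Tween-20 meets compound (up to 110 uM) for 30 min at RT before bead addition.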
G9a inh – qHTS Assay for Inhibitors of Histone Lysine Methyltransferase G9a. AID 504332, 2011. G9a H3K9 monomethylation, AlphaScreen, 2 h. Histone-lysine N-methyltransferase EHMT2 (Homo sapiens), Q96KQ7. Potency, µM (series often up to 102 µM), usual class: inhibitors. hit rate 8.8% among 350,000; note: nearly all actives have a fitted effect of over 75% in size
Target sequence (Q96KQ7 913-1193 limits assumed): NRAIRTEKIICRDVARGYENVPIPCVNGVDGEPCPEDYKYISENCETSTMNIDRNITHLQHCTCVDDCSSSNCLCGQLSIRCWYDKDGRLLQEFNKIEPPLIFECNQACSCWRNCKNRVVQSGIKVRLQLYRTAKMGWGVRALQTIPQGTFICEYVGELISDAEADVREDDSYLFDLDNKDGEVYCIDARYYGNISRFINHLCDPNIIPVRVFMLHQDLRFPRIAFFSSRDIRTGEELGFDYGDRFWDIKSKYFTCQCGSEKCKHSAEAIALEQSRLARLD
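Using a bead-based AlphaScreen, monomethylated H3K9 product from 2 h room-temperature reactions (G9a 20 nM, peptide 500 nM, SAM 20 uM) was detected with 0.5 ug/mL rabbit anti-H3K9me1 antibody.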
PLK1 PBD inh – qHTS for Inhibitors of PLK1-PDB (polo-like kinase 1 - polo-box domain): Primary Screen | AID 720504, 2013 | Serine/threonine-protein kinase PLK1 (Homo sapiens), P53350 | hit rate 2.8% among 360,000 | Plk1 PBD binding of FITC phosphopeptide, fluorescence polarization | Potency, µM, usual class: inhibitors; note: series mostly up to about 57 µM; nearly all actives have a fitted effect of over 65% in size
HP1b binding inh – HTS for Inhibitors of HP1-beta Chromodomain Interactions with Methylated Histone Tails. AID 540317, 2011. Potency, µM (doses to about 114 µM), most hits filed as inhibitors. hit rate 0.56% among 390,000. Chromobox protein homolog 1 (Homo sapiens), P83916. AlphaScreen HP1-beta / biotin-H3K9me3 peptide binding; note: nearly all actives have a fitted effect of over 70% in size
Target sequence (P83916 whole entry, looked up): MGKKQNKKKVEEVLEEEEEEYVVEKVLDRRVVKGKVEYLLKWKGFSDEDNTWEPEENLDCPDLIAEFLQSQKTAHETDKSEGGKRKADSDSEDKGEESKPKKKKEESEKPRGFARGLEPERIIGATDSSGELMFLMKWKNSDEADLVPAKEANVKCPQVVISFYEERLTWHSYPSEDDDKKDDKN
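HP1-beta protein (50 nM final) preincubated 30 min at room temperature with biotinylated H3(1-18)K9me3 peptide (50 nM) in PBS pH 7.4, 0.01% Tween-20, then compound added for 30 min. AlphaScreen streptavidin donor/nickel chelate acceptor beads (10 ug/mL final), 30 min dark, luminescence read.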
TbPYK confirm – qHTS of Trypanosoma Brucei Inhibitors: Confirmatory Assay for Cherry-picked Compounds; shares compounds with PLK1 PBD inh; recombinant TbPYK, Kinase-Glo ATP luminescence; Potency, µM (highest dose often 76.9 µM), usual class: inhibitors; hit rate 67% among 890; note: nearly all actives have a fitted effect of over 70% in size
TbPYK orthogonal – qHTS of Trypanosoma Brucei Inhibitors: Orthogonal Assay for Cherry-picked Compounds; hit rate 62% among 890; AID 720584, 2013; recombinant TbPYK, ADP-Glo luminescence, 60 min; shares compounds with PLK1 PBD inh; Potency, µM (highest dose often 76.9 µM), most hits filed as inhibitors; note: nearly all actives have a fitted effect of over 75% in size
Each line names hits and unclear results; the compound was inactive in the other large screens (follow-up assays come after a bar, where shown). Rows were chosen to be rich in hits. Some 12% of all compounds tested hit in one or more screens of this group. Unless noted, calls come from the whole dose curve; as a rule, active = well fitted curve in the direction sought with a large enough effect; inconclusive = small, poorly fitted or top-dose-only effect, or another doubt; inactive = no such curve, though single readings can be large; an effect the other way counts as inactive or inconclusive.

OCC[C@@H]1C[C@H](O)[C@@H](O)[C@@]2(OCCCc3cc(Cl)ccc32)O1	none (no result: JMJD2A Tudor inh, BAZ2B block, G9a inh, HP1b binding inh)
N#C/C(=C\c1ccc(C(=O)O)cc1)c1ccccn1	PI5P4K alpha inh inconclusive | TbPYK confirm inconclusive | TbPYK orthogonal inactive
CCOC(=O)C1C(=O)CC(C)(O)C(C(=O)OCC)C1c1ccc(Br)o1 (stereo not drawn)	G9a inh inconclusive | TbPYK confirm inconclusive | TbPYK orthogonal inactive
CCCCNc1ncnc2c1cnn2-c1ccc(Cl)cc1	none
CCC(=O)N1CCCC1(C)C(=O)NCc1ccc(SC)cc1 (stereo not drawn)	none (no result: JMJD2A Tudor inh, BAZ2B block, G9a inh, HP1b binding inh)
CC(=O)c1cccc(Nc2nc(-c3sc(C)nc3C)cs2)c1	none
COc1ccc(-n2nnnc2Sc2ccc(S(=O)(=O)N3CCOCC3)cn2)cc1	JMJD2A Tudor inh 22µM, G9a inh 1.8µM, PLK1 PBD inh 9.5µM, HP1b binding inh inconclusive | TbPYK confirm 14µM | TbPYK orthogonal 18µM
COC(=O)c1ccc(NC(=S)NNC(=O)c2ccccc2)cc1	PLK1 PBD inh inconclusive (no result: G9a inh)
CCc1n[nH]c(=S)n1/N=C/c1ccccc1OCc1ccc(Cl)cc1	none (no result: G9a inh)
CCOC(=O)c1cnc2ccc(OCC)cc2c1NCc1cccnc1	none | TbPYK confirm inactive | TbPYK orthogonal inactive
CCOc1ccc2nc(N3CCN(C(=O)c4ccco4)CC3)sc2c1	none (no result: PI5P4K alpha inh, PLK1 PBD inh)
Cc1nn(C)c(Sc2ccccc2N)c1[N+](=O)[O-]	JMJD2A Tudor inh 18µM, G9a inh 7.9µM, PLK1 PBD inh 13µM | TbPYK confirm 13µM | TbPYK orthogonal 13µM
CC(C)CCNC(=O)NC(=O)CSc1ccc(S(=O)(=O)N2CCOCC2)cn1	G9a inh 1.6µM, PLK1 PBD inh inconclusive | TbPYK confirm 16µM | TbPYK orthogonal 14µM
COc1ccc(NC(=O)c2cc(=O)c3ccc(C)c(C)c3o2)cc1Cl	none (no result: PI5P4K alpha inh, PLK1 PBD inh)
COc1cccc(C(=O)Nc2ccc(C(=O)OCc3cc(=O)n4nc(C5CC5)sc4n3)cc2)c1	none (no result: PI5P4K alpha inh, PLK1 PBD inh)
CNC(=S)N1N=C(c2ccc(Br)cc2)CC1c1ccc(Br)cc1 (stereo not drawn)	none
COc1ccc(OC)c(N=c2ssnc2Cl)c1	PI5P4K alpha inh -64, JMJD2A Tudor inh inconclusive, BAZ2B block 25µM, G9a inh 1.1µM, PLK1 PBD inh 2.7µM, HP1b binding inh inconclusive | TbPYK confirm 16µM | TbPYK orthogonal 14µM
Cc1cc(Br)ccc1NC(=O)CN(C)C(=O)Cn1c(=O)cnc2ccccc21	JMJD2A Tudor inh 18µM, BAZ2B block 79µM, HP1b binding inh inconclusive (no result: G9a inh) | TbPYK confirm inconclusive | TbPYK orthogonal inconclusive
Cc1ccc2c(c1)C(=O)C(=O)N2Cc1ccc(C(F)(F)F)cc1	PLK1 PBD inh inconclusive (no result: BAZ2B block, G9a inh)
COc1ccc(-c2cc(=O)oc3cc(OC(C)C(=O)NCCCn4ccnc4)ccc23)cc1 (stereo not drawn)	BAZ2B block inconclusive
COc1cc(N=c2ssnc2Cl)c(OC)cc1Cl	PI5P4K alpha inh -68, JMJD2A Tudor inh 25µM, BAZ2B block 28µM, G9a inh 1.1µM, PLK1 PBD inh 1.7µM, HP1b binding inh 11µM | TbPYK confirm 4.5µM | TbPYK orthogonal 6.3µM
